# Sfp inh = qHTS Assay for Inhibitors of Bacillus subtilis Sfp phosphopantetheinyl transferase (PPTase); Biochemical Sfp PPTase activity, qHTS; Potency, µM, actives largely listed as inhibitors; hit rate 3.5% among 310,000;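 also: the enzyme is Sfp with the accession as filed and its product quenches rhodamine fluorescence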
#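 Fluorescence-quenching assay: 15 nM Sfp-PPTase preincubated 15 min at room temperature with compound, then 5 uM rhodamine-CoA and 12.5 uM BHQ-2-labelled YbbR peptide added. Fluorescence (ex 525/em 598 nm) read at start and after 30 min; difference gives rate.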
# Tau fluor cs = Counterscreen qHTS for Inhibitors of Tau Fibril Formation, Fluorescence Polarization. tau K18 P301L Alexa594 fluorescence, heparin fibrillization. Potency, µM (titrated, usually from 57.7 µM). hit rate 0.93% among 280,000; also: nearly all actives have a fitted effect of over 55% in size
#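 Human tau K18 P301L (15 uM unlabeled, 0.24 uM Alexa 594-labeled) in 100 mM sodium acetate pH 7 with 20 uM heparin, 6 hr at 37 C. ThT 30 uM added, 1 hr ambient; Alexa 594 FP and total fluorescence read at 555/632 nm.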
# Tau FP inhib = qHTS for Inhibitors of Tau Fibril Formation, Fluorescence Polarization; Microtubule-associated protein tau (Homo sapiens), P10636; K18 P301L tau heparin fibrillization, Alexa594 FP, 6 h; Potency, µM (top dose mostly 57.7 µM), hits mostly inhibitors; hit rate 0.39% among 280,000; AID 1468, 2008; also: nearly all actives have a fitted effect of over 55% in size
# Target sequence (P10636 561-689 P618L limits assumed): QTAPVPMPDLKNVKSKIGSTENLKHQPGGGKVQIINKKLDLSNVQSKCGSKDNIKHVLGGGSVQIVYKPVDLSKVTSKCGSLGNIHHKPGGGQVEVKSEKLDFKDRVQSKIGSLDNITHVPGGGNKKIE
#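 Human K18 P301L fragment (15 uM unlabeled plus 0.24 uM Alexa 594-labeled) in 100 mM sodium acetate pH 7 with compound, aggregation induced by 20 uM heparin for 6 hr at 37 C. ThT (30 uM) added for 1 hr, then Alexa 594 FP read.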
# FBPA coupling cs = qHTS Assay for Inhibitors of Fructose-1,6-bisphosphate Aldolase from Giardia Lamblia: Coupling assay counterscreen | activity change, negative = inhibition, % at 58.2 µM, hits read low | coupling enzyme system counterscreen, AmpLite Red fluorescence | hit rate 0.67% among 290,000 | AID 2472, 2010; in the data active = activity change below about -30%
#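 Activity here indicates interference with the coupling reaction, not aldolase inhibition. Compounds at 57.5 uM final met coupling enzymes for 10 min at RT; substrate and AmpLite Red detection followed, with a 525/598 nm fluorescence read after 20 min.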
# Tau ThT inhib = qHTS for Inhibitors of Tau Fibril Formation, Thioflavin T Binding; Microtubule-associated protein tau (Homo sapiens), P10636; recombinant tau K18 P301L (four-repeat tau fragment), heparin-induced fibrillization, ThT fluorescence; AID 1460, 2008; hit rate 2.1% among 270,000; Potency, µM (doses to about 57.4 µM), hits mostly inhibitors; also: nearly all actives have a fitted effect of over 55% in size
#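 Aggregation was driven by heparin (20 uM final) acting on recombinant tau […] bearing P301L in 100 mM sodium acetate pH 7; fibrils were detected with Thioflavin T.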
# A number is an active result; i = inactive; ? = inconclusive; nt = not tested or not shown; [ ] = dose if it differs, or a comment. Compounds with a hit are over-represented: about 5.2% of the library has one in this group of screens. Unless noted, calls follow the shape of the dose curve; as a rule, active = well fitted curve in the direction sought with a large enough effect; inconclusive = small, poorly fitted or top-dose-only effect, or another doubt; inactive = no such curve, though single readings can be large; an effect the other way counts as inactive or inconclusive.
SMILES,Sfp inh,Tau fluor cs,Tau FP inhib,FBPA coupling cs,Tau ThT inhib
COc1ccc(N2Cc3cccc(C(=O)NC(C)CCc4ccco4)c3C2=O)cc1 (centres undefined),45µM,i,i,i,?
COc1ccc(NC(=O)CC2C(=O)N(c3cccc(OC)c3)C(=O)N2CCC2=CCCCC2)cc1 (centres undefined),nt,?,i,nt,i
O=C(Nc1cccnc1)c1cn(-c2ccccc2)nc1-c1cccs1,i,18µM[quencher],28µM,i,i
CCOC(=O)N/N=C1\CC(C)CC(C)(C)C1 (centres undefined),i,i,i,i,i
COc1cc(C(=O)CSc2nnc(-c3ccc(O)cc3)n2CC2CCCO2)ccc1NC(C)=O (centres undefined),?,i,i,i,i
Cc1ccc(/C=C/C(=O)Nc2cc(S(N)(=O)=O)ccc2O)cc1,28µM,i,i,i,?
O=C(CSc1nc2ccccc2nc1Cc1ccccc1)N1CCCc2ccccc21,nt,i,i,nt,i
CCOC(=O)c1cc(C)n(CC2CCC(C(=O)Nc3ccc(Cl)cc3)CC2)c1C (centres undefined),nt,i,i,nt,i
Cc1cc(S(=O)(=O)ON2C(=O)c3ccccc3C2=O)ccc1F,11µM,nt,nt,i,nt
Oc1ccc(Nc2nc(-c3ccc4ccccc4c3)cs2)cc1,i,7.9µM[quencher],?,i,5µM
CCOC(=O)c1c(NC(=O)COC(=O)Cn2c(C)nc3ccccc32)sc2c1CCCC2,31.6µM,i,i,i,?
Clc1ccc(C2Nc3cccc4cccc(c34)N2)cc1,?,nt,nt,i,nt
Cc1ccc(C(=O)COC(=O)C(CC(C)C)NC(=O)C2CCC(C)CC2)cc1 (centres undefined),nt,i,i,nt,i
CC1=C(C(=O)Nc2cccc(C)c2C)C2(CCCCC2)OC1=O,nt,?,i,nt,i
Cc1ccc(C2C(C#N)=C(N)OC3=C2C(=O)CCC3)s1 (centres undefined),i,i,i,i,i
Cc1noc(C)c1-c1nc(NCc2ccccc2)c2ccccc2n1,i,nt,nt,i,nt
COc1ccccc1CNC(=O)c1c[nH]c2ccc(S(=O)(=O)Nc3cc(C)cc(C)c3)cc2c1=O,nt,?,8.9µM,nt,i
COc1cccc(=O)c2c(C)n(C)c(C)c12,?,i,i,i,?
Cc1ccc(NC(=O)/C=C/c2ccccc2Cl)cc1Cl,nt,i,?,nt,i
COc1cccc(NC(=O)N(CCC(C)C)C2CCN(C(C)C)CC2)c1,nt,i,i,nt,i
c1ccc(OCCSc2nnc3sc4ccccc4n23)cc1,i,i,i,-39.3,?
Nc1ncnc(N2CCOCC2)c1N,i,i,i,i,i
Cc1ccc(/C=C(\C#N)C(=O)NCc2ccco2)o1,50µM,i,i,i,i
Cc1[nH]c2ccccc2c1C(=O)COC(=O)c1ccc([N+](=O)[O-])s1,i,11.2µM[quencher],i,i,7.08µM
O=C(Nc1ccc2nc(-c3ccco3)[nH]c2c1)c1ccco1,44.7µM,i,i,i,?
SMILES,Sfp inh,Tau fluor cs,Tau FP inhib,FBPA coupling cs,Tau ThT inhib
Cc1cccc(-n2ncc(C(=O)Nc3ccc4c(c3)OCO4)c2C2CCN(C(=O)OC(C)(C)C)CC2)c1,nt,?,i,nt,?
CNC(=S)NNc1nncc2ccccc12,22µM,i,i,i,i
O=C1/C(=N\S(=O)(=O)c2cccs2)C([n+]2cccc(Cc3ccccc3)c2)=C([O-])c2ccccc21,i,i,i,-38,?
CC1CC=CC2C1C(=O)N(Cc1ccccc1)C2c1ccc2ccccc2c1 (centres undefined),?,nt,nt,i,nt
Cc1cc(NC(=O)C2CCCN(S(=O)(=O)c3cccc4nonc34)C2)ccc1Br (centres undefined),nt,i,i,nt,i
CCN1C(=O)S/C(=C/c2cn(C)c3ccccc23)C1=O,i,i,i,i,i
Nc1ccc2nc(-c3cc(Cl)c(N)c(Cl)c3)[nH]c2c1,?,?,i,i,14µM
O=C(Nc1cc(Cl)cc(Cl)c1)c1ccc(F)c(S(=O)(=O)N2CCN(c3ccccc3F)CC2)c1,nt,i,20µM,nt,i
O=C(NC1CCSc2ccccc21)c1cc(S(=O)(=O)N2CCOCC2)ccc1F (centres undefined),i,nt,nt,nt,nt
COc1cccc(-c2ccc3c(N)c(C(=O)c4ccc(F)cc4)sc3n2)c1,nt,3.2µM[quencher],?,nt,?
Cn1c(=O)c2sccc2n2c(CCC(=O)NCc3ccccc3)nnc12,nt,i,i,nt,i
CCN1/C(=C/C(=O)c2ccco2)Sc2ccccc21,50µM,i,i,i,i
CCN(CC)C(=O)c1csc(Nc2ccc(C)cc2)n1,20µM,i,i,i,?
CC(=O)Oc1c(Br)cc(N(C(C)=O)S(=O)(=O)c2ccccc2)c2ccccc12,35µM,nt,nt,-45,nt
COc1ccc(-n2c(SCC(=O)NCc3ccccc3)nc3n[nH]c(C)c3c2=N)cc1,nt,i,i,nt,i
COc1ccc(Oc2cn[nH]c2-c2ccc(O)cc2O)cc1,i,?,?,i,i
COc1ccc2nc(-n3c(O)c(C4=c5ccccc5=NC4=O)[nH]c3=S)sc2c1,50µM,8.9µM[quencher],?,i,2.2µM
Cc1ccccc1NC(=O)/C=C/c1ccc([N+](=O)[O-])s1,i,?,?,i,13µM
CCc1c(C)sc(NC(=S)Nc2cccnc2)c1C(=O)OC,20µM,?,i,i,i
Cc1ccc2oc(-c3cc(NC(=O)c4ccco4)ccc3Cl)nc2c1,nt,?,?,nt,i
CCCCOc1ccc(CN2CCC(O)CC2)cc1,79µM,i,i,i,i
COc1ccc(-c2cc(-c3ccco3)[nH]c(=O)c2C#N)cc1OC,22µM,?,i,i,?
c1csc(-c2nc3ccccc3[nH]2)c1,i,i,i,i,i
Nc1ccc2c(c1)N1CCN=C1S2,i,i,i,i,i
Cc1ccc(C2C3=C(CCCC3=O)Nc3[nH]c(=S)[nH]c(=O)c32)cc1 (centres undefined),7.9µM,i,i,i,i
CCC(c1nnnn1Cc1ccco1)N(CCc1ccccc1)Cc1cc2cc(C)ccc2[nH]c1=O (centres undefined),17.8µM,i,i,i,?
CC1(C)CC(=O)C(C(C2=C(O)CC(C)(C)CC2=O)c2ccc(Br)s2)C(=O)C1 (centres undefined),20µM,i,i,i,i

# Screening results: PubChem BioAssay, National Center for Advancing Translational Sciences (NCATS)
